# Data: ChEMBL document CHEMBL4513216, “Probing the Open Global Health Chemical Diversity Library for Multistage-Active Starting Points for Next-Generation Antimalarials” (ACS Infect Dis, 2020)
# The whole screen tested about 68,000 compounds, of which about 2,700 (4%) showed an effect of 50% or more. This is one part of a sample in which strong results are shown more often than they occur.
# System: Plasmodium berghei
# Assay: Screen against P. berghei liver stage (PbLuc), transformed with Luciferase, at 2uM
# Format: functional, HepG2
# Settings: tested at 2 uM
row,Structure (SMILES),INHIBITION
1,O=C(NCCc1nnc2n1CCC2)N1CCC2(CCCCC2)C1,-9.03%
2,CN(C)c1ccc(C(=O)NCCCNc2ccc(C(F)(F)F)cn2)cc1,25.74%
3,CCN(C(=O)CNc1cc(C)c(F)cc1C(N)=O)C1CC1,-31.4%
4,Cc1cnn(CC2CCCN2Cc2nnc(C(C)C)o2)c1 (centres undefined),-12.82%
5,COCCNc1nc2c(c(NCc3ccncc3)n1)CCNCC2,-21.16%
6,Cc1cccc(CN2CCC(n3cc(CCO)nn3)CC2)c1C,55.36%
7,COCCCNS(=O)(=O)c1cc(C)sc1C,-11.76%
8,COCc1cccc(CNC(=O)c2c(C)noc2C(C)C)c1,49.9%
9,CC(NCC(=O)Nc1ccc(N2CCCCCC2)cc1)c1cccs1 (centres undefined),23.68%
10,CCn1cc(CN2CCC(O)(Cn3ccc4ncccc43)CC2)cn1,22.39%
11,O=C([C@@H]1CCCO1)N1CCOCC2(CCN(Cc3cccnc3)C2)C1 (some centres undefined),-31.3%
12,CNS(=O)(=O)CCCN1CCCCCC1c1ccc(C)o1 (centres undefined),60.13%
13,COc1ccccc1N1CCN(C(=O)COc2c(C)occc2=O)CC1,-24.81%
14,CCOC(=O)N1CCN(c2nc(NC3CC3)c3ccccc3n2)CC1,27.85%
15,Cc1ccc(C)n1-c1ccsc1C(=O)NCC(=O)N1CCCC1,36.34%
16,Cc1cc(C[S+]([O-])CC(=O)Nc2c(C)cccc2C)no1 (centres undefined),51.21%
17,CCN1CCCC1CNC(=O)CCc1cccs1 (centres undefined),9.27%
18,O=C(Cc1cccs1)N1CC[C@H]2[C@H]1CCN2Cc1cccnc1,7.33%
19,Cn1nc2c(cc1=O)CN(Cc1coc(-c3ccc(F)cc3)n1)CC2,-21.39%
20,CN(CC(N)=O)S(=O)(=O)c1ccc(F)cc1F,0.44%
21,Cc1nc(CN2CCCC(N(C)Cc3nnc(C4CC4)o3)C2)no1 (centres undefined),-10.47%
22,Cc1nc(CN2CCCN(CC(=O)N(C)CCC#N)CC2)no1,-14.14%
23,CN(Cc1cn2c(n1)CN(Cc1ccsc1)CC2)Cc1ccco1,-9.48%
24,COc1ccc(C(C)NCCc2ccc(NC(C)=O)cc2)c(OC)c1 (centres undefined),26.99%
25,CNC(=O)C1(C)CN(S(=O)(=O)c2cccc(OC)c2)CCO1 (centres undefined),-4.78%
26,NC(=O)CSCC(=O)NCC1CCCC1,60.79%

row,Structure (SMILES),INHIBITION
1,Cc1cc(C(F)(F)F)nc(CCNC(C)Cn2ccnc2)n1 (centres undefined),-15.14%
2,Cc1nc(C)c(CC(=O)N2C[C@H]3CC[C@@H](C2)N(CC2CC2)C3)s1,-38.36%
3,CC(NCC1CCN(CCO)CC1)c1cccc(Cl)c1 (centres undefined),34.46%
4,COc1ccccc1-n1cc(C(=O)NCCCn2ccnn2)cn1,32.73%
5,COc1ccnc(N2C[C@H]3CC[C@@H](C2)N(CC2CCC2)C3=O)n1,-24.7%
6,CSc1ncccc1C(=O)NCc1ccc(N(C)C)cc1,10.65%
7,Cc1ccc(-c2cn[nH]c2C2CCCN(c3ccnc(C)n3)C2)cc1 (centres undefined),-8.3%
8,COc1ccc2cc(CN(C)CCN3CCCCC3=O)c(=O)[nH]c2c1,38.12%
9,Cc1ccc(C(=O)N2CCC3(CC2)CCN(Cc2ccccn2)C3=O)o1,2.5%
10,Cc1cc(C)c2ncn(CCOCCO)c(=O)c2c1,24.55%
11,CC(=O)N1CCC2(CC1)CN(C(=O)c1ccc3c(c1)OCO3)C2,37.54%
12,CC(O)CCn1ccc2[nH]c(=O)c(C#N)cc2c1=O (centres undefined),44.41%
13,Cc1nc(C2CCCN(C(=O)c3cccc4c3OCO4)C2)no1 (centres undefined),27.31%
14,Cc1nc(C)c(CN(C)C2CCN(C(=O)OC(C)(C)C)CC2)s1,73.62%
15,O=C(N1CCCC1)C1(Cc2ccc(-c3cccs3)cc2)CCNC1 (centres undefined),17.24%
16,CCOCCNC1(c2ccc(Cl)cc2)CCOCC1,32.26%
17,COc1cc2c(cc1CN1CCc3sccc3C1C)OCCO2 (centres undefined),18.06%
18,COc1ccc(OC)c(CNCc2ccnc(N3CCOCC3)c2)c1,-28.39%
19,C[C@@H]1CN(C2CCN(c3ccccc3F)CC2)C[C@]1(C)O,43.44%
20,CC(=O)N(Cc1noc(C2CC2)n1)C1CCN(Cc2ccccn2)C1 (centres undefined),-1.02%
21,COc1ccc(CNC(=O)NC(C)(CO)C2CC2)c(C(F)(F)F)c1 (centres undefined),-16.93%
22,O=C(c1ccc(F)c(Cl)c1)N1C[C@H]2CC[C@@H](C1)N(Cc1ccccc1)C2,-38.33%
23,Cc1cccc(C)c1OCC(=O)N1CCOCC1c1ncon1 (centres undefined),29.54%
24,CCc1nccn1CC(=O)N1C[C@@H]2CC[C@H]1CN(c1ncccn1)C2,-54.76%
25,Cn1cc(C(=O)N2CCSc3ccccc32)ccc1=O,50.05%
26,CN(C)C(=O)c1ccc(NCCNc2ccc3ccccc3n2)nc1,-37.09%

row,Structure (SMILES),INHIBITION
1,CSc1ccccc1C(=O)N(C)Cc1nncn1C(C)C,36.79%
2,COCc1cn(CC2CCN(Cc3cc(C)[nH]n3)CC2)nn1,26.3%
3,CC(C)c1cc(NC(=O)CNC2CCCN(c3cccnn3)C2)on1 (centres undefined),53.98%
4,CN(Cc1ccc([S+](C)[O-])cc1)c1ccc(C(F)(F)F)cn1 (centres undefined),48.21%
5,CCCc1nc(CNCC2CCCN2c2cccnn2)no1 (centres undefined),19.76%
6,NC(=O)N1CCCN(CCCSCc2ccccc2)CC1,-16.28%
7,CCn1c(=O)n(Cc2nc(C3CC3)no2)c2ccccc21,30.82%
8,Cc1nnc([C@]23COC[C@H]2CN(Cc2nccs2)C3)o1,51.36%
9,CCc1cccc(NC(=O)CCC(=O)N(C)Cc2nc(C)c[nH]2)c1,-53.55%
10,CN1CCN(c2ccccc2CNC(=O)CSC(F)(F)F)CC1,-14.36%
11,COc1cc2[nH]c(=O)c(CN3CCC[C@@H]3C(N)=O)cc2c(OC)c1OC,-30.15%
12,CCC(C)(C)NC(=O)CN(Cc1cccc(O)c1)C1CCC(O)CC1 (centres undefined),6.85%
13,CS(=O)(=O)c1ccc(O[C@H]2COCCN(Cc3ccncc3)C2)cc1,50.91%
14,Cc1cc(CS(=O)(=O)NCC2CCCCC2)on1,10.22%
15,CN(CC1CCCO1)C1CCN(CCc2ccccn2)CC1 (centres undefined),14.82%
16,CN1CCC(O)(CNC(=O)c2cc(COc3cccc(F)c3)[nH]n2)CC1,-13.79%
17,Cc1cccc(COC[C@@H]2CC[C@H]3[C@H](CCN3Cc3ccco3)O2)n1,2.39%
18,CS(=O)(=O)NCc1cnc2n1CCN(Cc1ccoc1)CC2,50.17%
19,CS(=O)(=O)N1CC2(CCN(C(=O)c3csnn3)CC2)c2ccccc21,54.01%
20,CN1CCc2nc(N(C)C)nc(N3CCC(O)CC3)c2C1,21.24%
21,COCCN(Cc1ccccn1)C(=O)Nc1cccnc1N1CCCC1,-40.03%
22,CCOc1ncccc1C(=O)N1CCCC1Cn1nc(C)cc1C (centres undefined),11.95%
23,CCc1cnc(N2C[C@@H]3C[C@H](C(=O)NC)[C@H](C2)O3)nc1,18.91%
24,COc1cccc(C(=O)N2CCC3(CCC(=O)N(C(C)C)C3)CC2)c1C,63.37%
25,c1cnc(NCCCOC2CCOCC2)nc1,74.34%
26,COc1ccc2c(c1)OCC(CNC1CCc3ncnn3C1)=C2 (centres undefined),-34.12%

row,Structure (SMILES),INHIBITION
1,Cc1ccc(Oc2ncccc2C(=O)N(C)CCCN(C)C)c(C)c1,32.85%
2,O=C(c1cccc(CO)n1)N1CCCC1c1nc2cc(F)ccc2[nH]1 (centres undefined),-20.6%
3,COc1cccc(OCC2CCCN(C(=O)CCCn3cccn3)C2)c1 (centres undefined),31.51%
4,CCc1nccn1-c1cncc(C2CCN(C(=O)COC)CC2)n1,41.98%
5,Cc1nnc(SCCC(=O)N(C)Cc2ccc(F)cc2F)[nH]1,10.05%
6,CCCc1n[nH]c(C2CN(CCS(=O)(=O)CC)CCO2)n1 (centres undefined),-5.7%
7,CCC1c2ccsc2CCN1C(=O)NCc1ccc(C)nc1 (centres undefined),11.09%
8,COCCCN1CC2(CCN(Cc3cc(C(C)C)no3)CC2)CC1=O,-9.78%
9,CCN1C(=O)CCCC12CCCN(C(=O)c1ccoc1C)C2 (centres undefined),50.17%
10,COc1cccc(S(=O)(=O)NC(=O)COC2CCCC2)c1,65.77%
11,CC(Cn1cccn1)NC(=O)NCCCN1CCCCCC1=O (centres undefined),48.37%
12,CSCc1ccc(C(=O)NCCCNc2ccc(C(F)(F)F)cn2)cc1,6.77%
13,CC1CN(CC(=O)NCCc2ccncc2)Cc2ccccc2O1 (centres undefined),11.9%
14,Cc1ccc(-c2ccc(C3CNCCO3)nc2)cc1 (centres undefined),81.51%
15,COc1cc(N2C[C@@H]3COC[C@@H](Cc4nnc(C)o4)[C@@H]3C2)ncn1,21.27%
16,Cc1ccccc1C(CC(=O)NCc1n[nH]c(N)n1)c1ccccc1 (centres undefined),28.1%
17,Cc1noc(C(C)N2CCN(CCn3ccccc3=O)CC2)n1 (centres undefined),25.78%
18,Cc1nc(-c2ccccc2C)n(CC(=O)NC(C)C2CC2)n1 (centres undefined),12.66%
19,Cc1nc(NCC(O)CN2CCCCCC2)c2c(C)noc2n1 (centres undefined),30.87%
20,O=C(CCc1ncc(-c2ccc(F)cc2)o1)NCCN1CCOCC1,-45.79%
21,Cc1nnc(SCCC(=O)N(C)Cc2ccc(Cl)s2)[nH]1,55.36%
22,Cc1cc(S(=O)(=O)N2CCC(N3CCC(O)C3)CC2)c(Cl)cc1Cl (centres undefined),55.73%
23,O=C(NC1CCS(=O)(=O)c2ccccc21)c1cccs1 (centres undefined),79.83%
24,O=C(NC(c1ccc(Cl)cc1)c1cccnc1)C1CC1 (centres undefined),-58.01%
25,CCCN1CCCC2(CCN(S(=O)(=O)N3CCC(OC)CC3)C2)C1=O (centres undefined),-46.38%
26,O=C(NC1CC1)[C@@]12CCO[C@@H]1CCN(Cc1ccc3c(c1)OCO3)C2,-14.64%
